The source made the active and inactive calls. How the source made its calls: active means hit-call score of the fitted dose curve at least 0.9, where 1 is the maximum; inactive means score below 0.9.
Key:
[1] = APR_HepG2_CellCycleArrest_24hr: Apredica 24-hour HepG2 Assay for Cell Cycle Arrest (AID 2282905); details: imaging, actives raise or lower the signal;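 further: cell cycle arrest scored as ratio of 2N to 4N nuclear DNA content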
How it was run: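 HepG2 cells were exposed to compounds at 0.39–200 uM (ten concentrations, duplicate) in 0.5% v/v DMSO for 24 hr. After formaldehyde fixation and Triton permeabilization, Hoechst 33342-stained nuclei were imaged at 20x; DNA content was quantified, with bidirectional fitting against DMSO.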

[2] = APR_HepG2_NuclearSize_24hr: Apredica 24-hour HepG2 Assay for Nuclear Size (AID 2282907); details: high-content imaging, actives raise or lower the signal
How it was run: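 HepG2 human liver cells were exposed for 24 hr to compounds at 0.39–200 uM (ten concentrations, duplicate) in 0.5% v/v DMSO. They were then formaldehyde-fixed, Triton-permeabilized and Hoechst 33342-stained, and nuclear diameter was imaged at 20x. Bidirectional fits were made against DMSO.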

[3] = APR_HepG2_CellLoss_24hr: Apredica 24-hour HepG2 Assay for Cell Loss (AID 2282908); details: high-content imaging
How it was run: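 Compounds were tested at 0.39–200 uM in duplicate with 0.5% v/v DMSO final. Cells were then fixed in 3.7% formaldehyde, Hoechst 33342 nuclei were imaged at 20x by HCS, and cell number was fitted bidirectionally against DMSO.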

[4] = APR_HepG2_MicrotubuleCSK_24hr: Apredica 24-hour HepG2 Assay for Microtubule CSK Stabilty (AID 2282909); details: HepG2 microtubule cytoskeleton imaging, actives raise or lower the signal
How it was run: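 HepG2 cells exposed 24 h to compounds at 0.39–200 uM (duplicate, 0.5% v/v DMSO final), then fixed, permeabilized and immunostained for alpha-tubulin with Hoechst 33342. Cytoskeleton imaged at 20x; bidirectional fit versus DMSO baseline.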

[5] = APR_HepG2_MitoticArrest_24hr: Apredica 24-hour HepG2 Assay for Mitotic Arrest (AID 2282910); details: high-content imaging, actives raise or lower the signal
How it was run: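 HepG2 human liver cells were exposed to compounds at 0.39–200 uM (10 concentrations, duplicate) in 0.5% v/v DMSO for 24 hr, then fixed and immunostained for phospho-histone H3 with Hoechst 33342. Mitotic arrest came from HCS fluorescent imaging, fitted bidirectionally against DMSO.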

[6] = APR_HepG2_MitoMembPot_24hr: Apredica 24-hour HepG2 Assay for Mitochondrial Membrane Potential (AID 2282911); details: imaging, actives raise or lower the signal
How it was run: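 Cells are dosed for 24 hr across 0.39 to 200 uM with solvent held at 0.5% DMSO. They are then stained with 250 nM MitoTracker Red CMXRos for 30 min, fixed in 3.7% formaldehyde and imaged.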

[7] = APR_HepG2_MitoMass_24hr: Apredica 24-hour HepG2 Assay for Mitochondrial Mass (AID 2282912); details: high-content imaging, actives raise or lower the signal
How it was run: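 Human HepG2 liver cells were exposed for 24 hr to compounds at 0.39–200 uM (duplicates, 0.5% v/v DMSO final). They were stained live with 250 nM MitoTracker Red CMXRos for 30 min, fixed in 3.7% formaldehyde, and imaged by HCS fluorescence; signals were fitted bidirectionally against DMSO.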

[8] = APR_HepG2_p53Act_24hr: Apredica 24-hour HepG2 Assay for p53 Activation (AID 2282913); details: high-content imaging, actives raise or lower the signal;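 further: p53 protein immunofluorescence averaged per cell in HepG2 with Hoechst nuclei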
How it was run: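 Human HepG2 liver cells; 24 hr cpd treatment, 0.39–200 uM, 0.5% DMSO final. Fixed in 3.7% formaldehyde, permeabilized with 0.5% Triton X-100, stained with anti-p53/Cy5 plus Hoechst 33342. Six images per well at 20x; gain or loss vs DMSO.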

[9] = APR_HepG2_CellCycleArrest_72hr: Apredica 72-hour HepG2 Assay for Cell Cycle Arrest (AID 2282914); details: high-content imaging, actives raise or lower the signal
How it was run: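 Read-out is Hoechst-stained nuclear DNA content measured by automated fluorescence imaging (20x, six images per well), fitted in both directions relative to DMSO. Human HepG2 liver cells received 0.39–200 uM compound for 72 hr at 0.5% v/v DMSO.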

[10] = APR_HepG2_CellLoss_72hr: Apredica 72-hour HepG2 Assay for Cell Loss (AID 2282915); details: high-content imaging
How it was run: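 HepG2 cells were exposed for 72 hr to compounds at 0.39–200 uM (ten concentrations, duplicate) in 0.5% v/v final DMSO. Nuclei were stained with Hoechst 33342 after 3.7% formaldehyde fixation, imaged at 20x, and counted; fits bidirectional versus DMSO.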

[11] = APR_HepG2_P-H2AX_72hr: Apredica 72-hour HepG2 Assay for H2AX Phosphorylation (AID 2282916); details: imaging, actives raise or lower the signal;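 further: phospho-histone H2A.x immunostain intensity per cell marking DNA damage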
How it was run: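 HepG2 human liver cells were exposed for 72 hr to compounds at 0.39–200 uM (10 concentrations, duplicate per plate) in 0.5% v/v DMSO. Fixed, permeabilized cells were immunolabeled for phospho-histone H2A.x with Hoechst 33342 and imaged by HCS fluorescence; bidirectional fit versus DMSO.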

[12] = APR_HepG2_MitoMembPot_72hr: Apredica 72-hour HepG2 Assay for Mitochondrial Membrane Potential (AID 2282917); details: imaging, actives raise or lower the signal
How it was run: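 HepG2 cells exposed 72 h to compounds at 0.39–200 uM (0.5% v/v DMSO, duplicates); MitoTracker Red CMXRos 250 nM loaded 30 min before 3.7% formaldehyde fixation, imaged by HCS fluorescence. Bidirectional fit versus DMSO.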

[13] = APR_HepG2_MitoticArrest_72hr: Apredica 72-hour HepG2 Assay for Mitotic Arrest (AID 2282918); details: high-content imaging, actives raise or lower the signal
How it was run: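 Read-out is phospho-histone H3 immunofluorescence with Hoechst nuclear segmentation, imaged at 20x. Human HepG2 liver cells received ten concentrations (0.39–200 uM, final DMSO 0.5% v/v) for 72 hr before fixation. Gain or loss of signal was fitted relative to DMSO.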

[14] = APR_HepG2_MicrotubuleCSK_72hr: Apredica 72-hour HepG2 Assay for Microtubule CSK Stabilty (AID 2282919); details: HepG2 microtubule cytoskeleton, high-content imaging, actives raise or lower the signal
How it was run: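 HepG2 human liver cells were dosed for 72 h at ten concentrations from 0.39 to 200 uM in duplicate (0.5% v/v DMSO final). Fixed, permeabilized cells were immunostained for alpha-tubulin (Cy5) with a Hoechst counterstain and imaged at 20x.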

[15] = APR_HepG2_StressKinase_72hr: Apredica 72-hour HepG2 Assay for Stress Kinase (AID 2282921); details: HepG2 stress kinase (phospho-c-Jun) imaging, actives raise or lower the signal
How it was run: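 Cells were exposed for 72 h to ten concentrations (0.39–200 uM, duplicate) at 0.5% v/v DMSO final, then fixed with 3.7% formaldehyde, permeabilized and immunostained for phospho-c-Jun (Cy3 secondary) with Hoechst nuclear counterstain.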

[16] = APR_HepG2_StressKinase_24hr: Apredica 24-hour HepG2 Assay for Stress Kinase (AID 2282922); details: HepG2 stress kinase (phospho-c-Jun) imaging, actives raise or lower the signal
How it was run: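 HepG2 cells exposed 24 hr to compound at 0.39–200 uM (10 concentrations, duplicate), 0.5% v/v DMSO final. Fixed in 3.7% formaldehyde, permeabilized with Triton X-100, immunolabeled for phospho-c-Jun with Hoechst 33342; HCS fluorescence imaging, bidirectional fit versus DMSO.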

[17] = APR_HepG2_p53Act_72hr: Apredica 72-hour HepG2 Assay for p53 Activation (AID 2282923); details: high-content imaging, actives raise or lower the signal;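 further: average cellular p53 protein immunofluorescence intensity in HepG2 cells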
How it was run: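 Cells were dosed for 72 hr with compounds at 0.39–200 uM in duplicate (final DMSO 0.5% v/v), then fixed in 3.7% formaldehyde, permeabilized with Triton X-100 and immunostained for p53 (Cy5) with Hoechst 33342 nuclear counterstain.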

[18] = APR_HepG2_MitoMass_72hr: Apredica 72-hour HepG2 Assay for Mitochondrial Mass (AID 2282924); details: high-content imaging, actives raise or lower the signal;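 further: MitoTracker Red CMXRos stain intensity per cell imaged as mitochondrial mass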
How it was run: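 HepG2 cells were exposed for 72 hr to compounds at 0.39–200 uM (ten concentrations, duplicate, 0.5% v/v DMSO final). Live cells were stained with 250 nM MitoTracker Red CMXRos for 30 min, then fixed in 3.7% formaldehyde and imaged by HCS fluorescence.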

[19] = APR_HepG2_NuclearSize_72hr: Apredica 72-hour HepG2 Assay for Nuclear Size (AID 2282925); details: high-content imaging, actives raise or lower the signal
How it was run: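 HepG2 cells were exposed to compounds at ten concentrations from 0.39 to 200 uM (duplicate, 0.5% DMSO final) for 72 hr. After fixation in 3.7% formaldehyde, nuclei were stained with Hoechst 33342 (2 ug/mL) and imaged at 20x.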

[20] = APR_HepG2_P-H2AX_24hr: Apredica 24-hour HepG2 Assay for H2AX Phosphorylation (AID 2282920); details: high-content imaging, actives raise or lower the signal
How it was run: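 HepG2, 24 hr, cpd 0.39–200 uM (10 conc, duplicate), DMSO 0.5% v/v final. Fix 3.7% formaldehyde, Triton X-100 permeabilize, anti-phospho-H2A.x 1:200 + Hoechst 2 ug/mL. Imaged, bidirectional fit vs DMSO.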

Measured: AC50

O=C(Oc1ccc(Br)cc1)N1CCN2CCC1CC2
inactive: [1] | [2] | [3] | [4] | [5] | [6] | [7] | [8] | [12] | [14] | [15] | [16] | [18] | [19]
active: [9] 96.3 µM | [10] 80.8 µM | [11] 101 µM | [13] 106 µM | [17] 103 µM

CCCSC(=O)N(CCC)CCC
inactive: [1] | [2] | [3] | [4] | [5] | [6] | [7] | [8] | [9] | [10] | [11] | [12] | [13] | [14] | [20] | [15] | [16] | [17] | [18] | [19]

Oc1ccccc1Cl
inactive: [1] | [2] | [3] | [4] | [5] | [6] | [7] | [8] | [9] | [10] | [11] | [12] | [13] | [14] | [20] | [15] | [16] | [17] | [18] | [19]

Source: PubChem BioAssay (EPA / NIEHS)
